Measured values as given in PubChem BioAssay AID1159580 (chemical genetic matrix, 2015).
Several values for one entry are separate records, joined by “and”; a condition that tells them apart may be missing. Identical values can stand only once. Among all 5,500 compounds or so, about 2,000 (36%) were called active. About 18% were inconclusive and are not listed. Cut-off read from the data, not from the text of the source: active = normalized growth mostly below about 0.91 (no sharp cut-off); inconclusive = no clear call, values can overlap the other calls; inactive = mostly above about 0.92. This is one part of the list.

Assay: chemical genetic growth profiling, strain panel (AID 1159580);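 note: tested at 20 µM; growth read once vehicle control cultures reached saturation at 30 °C; 1 = growth at the plate median or of vehicle wells; lower values mean less growth of the strain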
Conditions: S. cerevisiae deletion strains, growth OD
[1] = locus YGR078C, strain PAC10, active compounds read low
[2] = locus YGR229C, strain SMI1, active compounds read low
[3] = locus YJR075W, strain HOC1, active compounds read low
[4] = locus YAL013W, strain DEP1, active compounds read low
[5] = locus YBR229C, strain ROT2, active compounds read low
[6] = locus YDL101C, strain DUN1, active compounds read low
[7] = locus YDR150W, strain NUM1, active compounds read low
[8] = locus YEL061C, strain CIN8, active compounds read low
[9] = locus YHR030C, strain SLT2, active compounds read low
[10] = locus YJR043C, strain POL32, active compounds read low
[11] = locus YLR039C, strain RIC1, active compounds read low
[12] = locus YLR262C, strain YPT6, active compounds read low
[13] = locus YMR263W, strain SAP30, active compounds read low
[14] = locus YPL055C, strain LGE1, active compounds read low
[15] = locus YPL241C, strain CIN2, active compounds read low

Measured: normalized growth

NC1C=CC=C(C(=O)O)C1 (stereo not given)
inactive: locus YAL040C, strain CLN3, active compounds read low 0.969 | locus YCL061C, strain MRC1 (second series), active compounds read low 0.989 | locus YER002W, strain NOP16, active compounds read low 0.992 | [1] 1 | [2] 0.999 | [3] 0.994 | locus YNL175C, strain NOP13, active compounds read low 0.995 | locus YNL197C, strain WHI3, active compounds read low 0.979 | locus YNL224C, strain SQS1, active compounds read low 1 | locus YOR083W, strain WHI5 (second series), active compounds read low 0.986

Fc1cc2n[nH]nc2cc1Cl
inactive: [4] 1 | [5] 0.989 | [6] 0.97 | [7] 0.919 | [8] 0.992 | [1] 0.972 | [9] 0.977 | locus YHR087W, strain rtc3, active compounds read low 0.997 | [10] 0.997 | [3] 0.958 | [11] 1.06 | locus YLR058C, strain SHM2 (second series), active compounds read low 0.978 | locus YLR085C, strain ARP6, active compounds read low 0.94 | [12] 1.06 | locus YML094W, strain GIM5, active compounds read low 0.979 | locus YMR219W, strain ESC1, active compounds read low 0.985 | [13] 0.931 | locus YNL153C, strain GIM3, active compounds read low 0.995 | locus YNL298W, strain CLA4 (second series), active compounds read low 0.977 | locus YNL322C, strain KRE1, active compounds read low 0.974 | locus YNR030W, strain Alg12, active compounds read low 0.993 | [14] 0.931 | [15] 0.978 | locus YPR135W, strain CTF4, active compounds read low 0.945

CC(=O)O[C@H]1C[C@@H](OC(C)=O)C(C)(C)C2C[C@@H](OC(C)=O)[C@@]3(C)C4=CC(=O)O[C@@H](c5ccoc5)[C@]4(C)CCC3[C@]21C (stereo not given in full)
inactive: [4] 1.01 | locus YAL021C, strain ccr4, active compounds read low 1.02 | locus YAL026C, strain drs2, active compounds read low 1 | locus YAL030W, strain snc1, active compounds read low 0.998 | locus YBL061C, strain skt5, active compounds read low 0.997 | locus YBR009C, strain hhf1, active compounds read low 0.99 | locus YBR021W, strain FUR4, active compounds read low 0.993 | locus YBR023C, strain chs3, active compounds read low 0.982 | locus YBR171W, strain sec66, active compounds read low 1 | [5] 1 | locus YBR231C, strain swc5, active compounds read low 0.989 | locus YBR279W, strain paf1, active compounds read low 1 | locus YCL011C, strain gbp2, active compounds read low 1 | locus YCL016C, strain dcc1, active compounds read low 0.997 | locus YCL029C, strain bik1, active compounds read low 1 | locus YCL061C, strain MRC1, active compounds read low 0.994 | locus YCL069W, strain vba3, active compounds read low 1.01 | locus YCR088W, strain abp1, active compounds read low 0.999 | locus YDL005C, strain med2, active compounds read low 0.989 | locus YDL035C, strain GPR1, active compounds read low 1.01 | locus YDL040C, strain nat1, active compounds read low 0.983 | locus YDL074C, strain BRE1, active compounds read low 0.993 | [6] 1 | locus YDL185W, strain tfp1, active compounds read low 1.01 | locus YDL192W, strain arf1, active compounds read low 1 | locus YDR001C, strain nth1, active compounds read low 1 | locus YDR069C, strain doa4, active compounds read low 0.983 | locus YDR101C, strain arx1, active compounds read low 1 | locus YDR137W, strain rgp1, active compounds read low 0.998 | [7] 1.01 | locus YDR159W, strain sac3, active compounds read low 0.968 | locus YDR162C, strain NBP2, active compounds read low 1.03 | locus YDR195W, strain ref2 0.961 | locus YDR297W, strain sur2, active compounds read low 1 | locus YDR318W, strain mcm21, active compounds read low 1 | locus YDR334W, strain swr1, active compounds read low 0.997 | locus YDR335W, strain msn5, active compounds read low 1 | locus YDR388W, active compounds read low 0.999 | locus YDR392W, strain spt3, active compounds read low 0.963 | locus YDR502C, strain sam2, active compounds read low 0.98 | locus YEL003W, strain gim4, active compounds read low 1.01 | locus YEL037C, strain rad23, active compounds read low 1.02 | locus YEL061C, strain CIN8 (second series), active compounds read low 1 | [8] 0.997 | locus YER015W, strain faa2, active compounds read low 0.998 | locus YER016W, strain bim1, active compounds read low 0.991 | locus YER110C, active compounds read low 0.997 | locus YER111C, strain swi4, active compounds read low 1 | locus YER155C, strain BEM2 (second series), active compounds read low 0.975 | locus YER155C, strain BEM2, active compounds read low 0.995 | locus YER167W, strain BCK2, active compounds read low 1.01 | locus YFR010W, strain ubp6, active compounds read low 1.01 | locus YGL078C, strain dbp3, active compounds read low 1.01 | locus YGL086W, strain mad1, active compounds read low 0.985 | locus YGL167C, strain pmr1, active compounds read low 0.996 | locus YGL173C, strain kem1, active compounds read low 1 | locus YGL227W, strain vid30, active compounds read low 0.998 | locus YGL240W, strain doc1, active compounds read low 0.973 | locus YGL248W, strain PDE1, active compounds read low 1 | locus YGL253W, strain hxk2, active compounds read low 1.01 | [1] 1.01 | locus YGR135W, strain pre9, active compounds read low 0.992 | [2] 1.05 | locus YGR252W, strain gcn5, active compounds read low 0.922 | locus YHR013C, strain ard1, active compounds read low 0.987 | locus YHR027C, strain rpn1, active compounds read low 0.994 | [9] 1.01 and 0.97 | locus YHR079C, strain IRE1 (second series), active compounds read low 1 | locus YHR079C, strain IRE1, active compounds read low 0.982 | locus YHR094C, strain hxt1, active compounds read low 1 | locus YHR129C, strain ARP1, active compounds read low 1.01 | locus YHR142W, strain chs7, active compounds read low 1.03 | locus YHR200W, strain rpn10, active compounds read low 0.993 | locus YIL066C, strain RNR3, active compounds read low 1.01 | locus YIL073C, strain SPO22, active compounds read low 1.03 | locus YIL125W, strain kgd1, active compounds read low 0.995 | locus YIR030C, strain dcg1, active compounds read low 0.998 | locus YJL092W, strain hpr5, active compounds read low 1.01 | locus YJL095W, strain BCK1 (second series), active compounds read low 1 | locus YJL095W, strain BCK1, active compounds read low 1.01 and 0.953 | locus YJL115W, strain asf1, active compounds read low 0.999 | locus YJL129C, strain trk1, active compounds read low 1.01 | locus YJL134W, strain LCB3, active compounds read low 1.01 | locus YJL154C, strain vps35, active compounds read low 0.999 | locus YJL164C, strain tpk1, active compounds read low 1 | locus YJL166W, strain qcr8, active compounds read low 0.994 | locus YJL168C, strain set2, active compounds read low 0.994 | locus YJL187C, strain SWE1 (second series), active compounds read low 1.01 | locus YJL187C, strain SWE1, active compounds read low 0.997 | [10] 1.01 | locus YJR066W, strain TOR1, active compounds read low 0.941 | locus YKL009W, strain mrt4, active compounds read low 0.99 | locus YKL068W, active compounds read low 1.01 | locus YKL085W, strain MDH1 (second series), active compounds read low 0.991 | locus YKL085W, strain MDH1, active compounds read low 0.991 | locus YKL160W, strain elf1, active compounds read low 0.995 | locus YKR001C, strain vps1, active compounds read low 0.992 | locus YKR026C, strain gcn3, active compounds read low 1.01 | locus YKR091W, strain srl3, active compounds read low 1 | locus YLL001W, strain dnm1, active compounds read low 1.02 | locus YLL026W, active compounds read low 0.998 | locus YLL041C, strain sdh2, active compounds read low 1 | locus YLR027C, strain aat2, active compounds read low 0.982 | [11] 1.05 | locus YLR058C, strain SHM2, active compounds read low 1.01 | locus YLR102C, strain apc9, active compounds read low 0.989 | locus YLR113W, strain HOG1, active compounds read low 1.03 | locus YLR221C, strain rsa3, active compounds read low 0.989 | locus YLR258W, strain gsy2, active compounds read low 0.978 | locus YLR262C, strain YPT6 (second series), active compounds read low 0.983 | [12] 1.09 | locus YLR268W, strain sec22, active compounds read low 1.01 | locus YLR320W, strain mms22, active compounds read low 0.977 | locus YLR330W, strain CHS5, active compounds read low 1.01 | locus YLR342W, strain FKS1, active compounds read low 0.991 | locus YLR357W, strain rsc2, active compounds read low 0.994 | locus YLR370C, strain arc18, active compounds read low 1 | locus YLR371W, strain rom2, active compounds read low 0.995 | locus YLR384C, strain iki3, active compounds read low 0.977 | locus YLR418C, strain cdc73, active compounds read low 0.973 | locus YML016C, strain PPZ1, active compounds read low 1 | locus YML032C, strain rad52, active compounds read low 1 | locus YML120C, strain ndi1, active compounds read low 1 | locus YML124C, strain tub3, active compounds read low 0.998 | locus YMR058W, strain fet3, active compounds read low 1.02 | locus YMR078C, strain ctf18, active compounds read low 0.989 | locus YMR125W, strain sto1, active compounds read low 0.998 | locus YMR129W, active compounds read low 1.01 | locus YMR205C, strain PFK2, active compounds read low 1.01 | locus YMR223W, strain ubp8, active compounds read low 0.988 | locus YMR231W, strain pep5, active compounds read low 0.962 | [13] 1.01 | locus YMR307W, strain GAS1, active compounds read low 1.05 | locus YNL067W, strain RPL9B, active compounds read low 1.01 | locus YNL071W, strain lat1, active compounds read low 1.01 | locus YNL183C, strain NPR1, active compounds read low 0.961 | locus YNL209W, strain ssb2, active compounds read low 0.992 | locus YNL233W, strain BNI4, active compounds read low 1.02 | locus YNL248C, strain rpa49, active compounds read low 1 | locus YNL250W, strain rad50, active compounds read low 1.01 | locus YNL271C, strain bni1, active compounds read low 1 | locus YNL298W, strain CLA4, active compounds read low 0.995 | locus YNL307C, strain MCK1, active compounds read low 0.995 | locus YNL322C, strain KRE1 (second series), active compounds read low 0.992 | locus YNR049C, strain mso1, active compounds read low 1 | locus YNR052C, strain pop2, active compounds read low 0.995 | locus YOL006C, strain TOP1, active compounds read low 1 | locus YOL012C, strain htz1 0.751 | locus YOL147C, strain pex11, active compounds read low 0.996 | locus YOR001W, strain rrp6, active compounds read low 0.979 | locus YOR061W, strain CKA2, active compounds read low 1 | locus YOR069W, strain VPS5, active compounds read low 0.999 | locus YOR070C, strain gyp1, active compounds read low 1.01 | locus YOR080W, strain dia2, active compounds read low 0.981 | locus YOR083W, strain WHI5, active compounds read low 1.01 | locus YOR106W, strain vam3, active compounds read low 1 | locus YOR136W, strain idh2, active compounds read low 0.991 | locus YOR144C, strain elg1, active compounds read low 0.99 | locus YOR184W, strain ser1, active compounds read low 0.999 | locus YOR231W, strain MKK1, active compounds read low 0.978 | locus YOR265W, strain rbl2, active compounds read low 0.993 | locus YOR270C, strain vph1, active compounds read low 1.04 | locus YOR290C, strain snf2, active compounds read low 1 | locus YOR316C, strain cot1, active compounds read low 1 | locus YPL051W, strain arl3, active compounds read low 0.977 | [14] 1.01 | locus YPL078C, strain atp4, active compounds read low 1 | locus YPL106C, strain sse1, active compounds read low 0.975 | locus YPL240C, strain hsp82, active compounds read low 0.997 | [15] 1.01 | locus YPL256C, strain CLN2, active compounds read low 0.957 | locus YPR119W, strain clb2, active compounds read low 0.995 | locus YPR141C, strain kar3, active compounds read low 1.01 | locus YPR163C, strain tif3, active compounds read low 1 | locus YPR167C, strain met16, active compounds read low 0.995 | strain wtn01, active compounds read low 0.993
